FLuc modulator: inhibits or activates purified firefly luciferase, miR-21 counter-screen; P08659; purified FLuc, Km substrates, luminescence inhibition; Potency, µM (doses to about 57.5 µM), for the others: at the highest dose activity change, negative = inhibition, usual class: inhibitors; 360,000 compounds, 6.9% hits; AID 588342;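 also: plate controls were vehicle for no effect and reference inhibitor for full effect; nearly all actives have a fitted effect of over 55% in size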
Target sequence (P08659 whole entry, looked up): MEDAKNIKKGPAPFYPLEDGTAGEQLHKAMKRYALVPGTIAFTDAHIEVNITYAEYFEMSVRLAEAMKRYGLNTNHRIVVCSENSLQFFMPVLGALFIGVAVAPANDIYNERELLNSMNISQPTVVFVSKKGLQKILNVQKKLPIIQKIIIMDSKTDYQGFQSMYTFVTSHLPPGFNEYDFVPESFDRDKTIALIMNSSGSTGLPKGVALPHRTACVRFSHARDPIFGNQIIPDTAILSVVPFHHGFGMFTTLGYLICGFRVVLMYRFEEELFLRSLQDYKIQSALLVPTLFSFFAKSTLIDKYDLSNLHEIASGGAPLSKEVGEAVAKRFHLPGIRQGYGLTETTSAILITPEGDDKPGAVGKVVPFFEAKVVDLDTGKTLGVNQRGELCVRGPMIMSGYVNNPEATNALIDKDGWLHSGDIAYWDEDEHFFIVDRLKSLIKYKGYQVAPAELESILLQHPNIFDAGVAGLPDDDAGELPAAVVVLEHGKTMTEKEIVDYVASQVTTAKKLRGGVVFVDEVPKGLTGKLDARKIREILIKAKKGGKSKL
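Purified P. pyralis luciferase, 10 nM final, with Km-level 10 uM D-luciferin and 10 uM ATP in 50 mM Tris acetate pH 7.5, 10 mM Mg acetate, 0.01% Tween-20, 0.05% BSA; 6-point qHTS titration about 60 µM downward; luminescence read.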
NPC1 prom act: NPC1 promoter activation. Huh7 NPC1 promoter luciferase reporter, 24 h. Potency, µM (doses to about 9.22 µM), without a hit: at the highest dose activation, most hits filed as activators. 320,000 compounds, 2.4% hits. AID 485313; also: % of control where 0% means no effect; nearly all actives have a fitted effect of over 60% in size
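NPC1 promoter–luciferase Huh7 cells; 24 h compound; luminescence.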
ELG1 DNA repair: ELG1-dependent DNA repair inhibition. HEK293T ELG1-luciferase reporter, luminescence, 16 h; DNA damage induced by 5-fluorouridine. Potency, µM (series often up to 46.1 µM), for the others: at the top dose activity change, negative = inhibition, most hits filed as inhibitors. 330,000 compounds, 2.3% hits. AID 504467; also: % is scaled to controls: 0 for no effect and ±100 for the full control effect; nearly all actives have a fitted effect of over 55% in size
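Reporter activity after DNA damage by 5-fluorouridine is monitored. Compound-treated cells incubate 16 hr at 37 °C, then ONE-Glo is added for 30 min before luminescence reading.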
ELG1 genotox: induces genotoxicity in HEK293T cells with luciferase-tagged ELG1. HEK293T ELG1-luciferase reporter, luminescence, 16 h. Potency, µM (series often up to 46 µM), for inactives: top-dose activity change, positive = activation, hits mostly activators. 330,000 compounds, 1.3% hits. AID 504466; also: % of control where 0% means no effect; nearly all actives have a fitted effect of over 60% in size
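Genotoxicity was scored as increased ELG1-luciferase reporter signal, measured by ONE-Glo luminescence (30 min, room temperature). Compound or vehicle exposure of the HEK293T reporter cells lasted 16 hr at 37°C.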
Rab9 prom act: activates the Rab9 promoter; Huh7 Rab9 promoter-luciferase reporter, luminescence, 24 h; Potency, µM (doses to about 9.22 µM), for the others: at the top dose activation, negative = inhibition, hits mostly activators; 320,000 compounds, 2.8% hits; AID 485297; also: % of control where 0% means no effect; nearly all actives have a fitted effect of over 60% in size
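Measured in stably transfected Huh7 cells bearing a Rab9 promoter–luciferase construct: 24 h compound treatment at 37 °C, followed by luminescence detection.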
SMN2 splice enh: SMN2 splice variant enhancement | HEK293 SMN2-luciferase splicing reporter, luminescence, 30-36 h | 210,000 compounds, 2.8% hits | Potency, µM (doses to about 46.1 µM), without a hit: at the top dose activity change, positive = activation, usual class: activators | AID 1458; also: % of control where 0% means no effect; nearly all actives have a fitted effect of over 55% in size
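HEK293 cells carry an SMN2 minigene-luciferase reporter in which exon 7 inclusion puts luciferase in frame. Cells were seeded at 2000 cells/well, attached for 10-12 hours, then exposed to compounds for 30-36 hours at 37C before ONE-Glo luminescence.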
* = called active by the depositor; [ ] = dose if it differs, or a comment. Sampled rows, rich in hits. Any-hit rate of the full collection: about 9.2%. Calls follow the shape of the dose curve; as a rule, active = well fitted curve in the direction sought with a large enough effect; inconclusive = small, poorly fitted or top-dose-only effect, or another doubt; inactive = no such curve, though single readings can be large; an effect the other way counts as inactive or inconclusive. Potency is read from the fitted curve at half-maximal effect.

What do the screens show for `CCOc1ccc2[nH]c(C(=O)N/N=C/c3ccccc3OC)cc2c1`?
FLuc modulator: 15µM*; NPC1 prom act: -22%; ELG1 DNA repair: inconclusive; ELG1 genotox: -4%; Rab9 prom act: -15%

How did CCOC(=O)N1CCN(c2cc(=O)n(-c3cccc(C)c3)c(=O)[nH]2)CC1 do in these assays?
FLuc modulator: 5%; NPC1 prom act: 1%; ELG1 DNA repair: 0%; ELG1 genotox: 1%; Rab9 prom act: -8%; SMN2 splice enh: -23%

How did Cc1ccc(-c2cc(-c3ccccc3C)[nH]n2)c(O)c1 do in these assays?
FLuc modulator: 11µM*; NPC1 prom act: 4µM*; ELG1 DNA repair: inconclusive; ELG1 genotox: inconclusive; Rab9 prom act: 3.5µM*; SMN2 splice enh: -41%

What do the screens show for `CCOc1ccc(-c2cc(C(=O)NCc3ccc(C)cc3)c3ccccc3n2)cc1`?
FLuc modulator: -14%

Results for CN(C)c1ccc(-c2noc(C3CC(=O)N(c4ccc5c(c4)OCCO5)C3)n2)cc1 (stereo unspecified) ?
FLuc modulator: -16%

How did COc1ccc2oc(=O)cc(CN(C)Cc3ccccc3)c2c1 do in these assays?
FLuc modulator: 4%; NPC1 prom act: -3%; ELG1 DNA repair: -4%; ELG1 genotox: -11%; Rab9 prom act: -4%

What do the screens show for `COc1ccc(C(=O)/C=C/c2ccc(OC)c(COc3ccc(F)cc3)c2)cc1`?
FLuc modulator: 5.4µM*; NPC1 prom act: 2%; ELG1 DNA repair: 2%; ELG1 genotox: -3%; Rab9 prom act: 19%

Results for CSc1nsc(/C=C/Nc2ccc(O)cc2C)c1C#N ?
FLuc modulator: 12µM*; NPC1 prom act: -1%; ELG1 DNA repair: inconclusive; ELG1 genotox: -2%; Rab9 prom act: 5%; SMN2 splice enh: -4%

What do the screens show for `COc1ccc(Cc2nc3ccc(C(=O)N(C)CCc4cnn(C)c4)cc3o2)cc1OC`?
FLuc modulator: -15%; NPC1 prom act: -3%; ELG1 DNA repair: inconclusive; ELG1 genotox: 0%; Rab9 prom act: -4%

Results for COc1ccc(C(=O)N=c2sc3ccccc3n2C)cc1OC ?
FLuc modulator: 11µM*; NPC1 prom act: 2.5µM*; ELG1 DNA repair: inconclusive; ELG1 genotox: inconclusive; Rab9 prom act: 2.2µM*; SMN2 splice enh: 18µM*

What do the screens show for `O=C(/C=C\c1ccc(-c2ccccc2)o1)c1ccccc1`?
FLuc modulator: 6µM*; NPC1 prom act: inconclusive; ELG1 DNA repair: inconclusive; ELG1 genotox: inconclusive; Rab9 prom act: inconclusive; SMN2 splice enh: inconclusive

What do the screens show for `Cc1c(NC(=O)c2cc(-c3ccccc3)on2)c(=O)n(-c2ccccc2)n1C`?
FLuc modulator: -1%; NPC1 prom act: -3%; ELG1 DNA repair: 4%; ELG1 genotox: -7%; Rab9 prom act: -4%; SMN2 splice enh: 31%

What do the screens show for `C=C1CCO[C@@]2([C@H](O)[C@@](C)(O)CO)NC(=O)[C@]1(O)NC2=O`?
SMN2 splice enh: -6%[9.22 µM]

Results for Cc1cc(C(F)(F)F)c(C#N)c(SCC(=O)Nc2nc3cc(Br)ccc3s2)n1 ?
FLuc modulator: -21%; NPC1 prom act: 29%; ELG1 DNA repair: inconclusive; ELG1 genotox: 5%; Rab9 prom act: 3.2µM*; SMN2 splice enh: -58%

How did COC(=O)C(CCSC)NC(=O)c1c(C)oc2ncn(CC(C)C)c(=O)c12 (stereo unspecified) do in these assays?
FLuc modulator: 6%

What do the screens show for `COC(=O)[C@@]1(Cc2ccccc2)[C@H]2c3cc(C(=O)N4CCCC4)n(CCc4ccccn4)c3C[C@H]2CN1C(=O)c1ccccc1`?
SMN2 splice enh: -4%

What do the screens show for `CSc1ccc(C(C(C(=O)c2cccs2)N2CCOCC2)N2CCOCC2)cc1` (stereo unspecified)?
FLuc modulator: 27µM*; NPC1 prom act: 2%; ELG1 DNA repair: -11%; ELG1 genotox: -1%; Rab9 prom act: -1%; SMN2 splice enh: 14%

Results for CC1CCN(c2ccc(NC(=O)C3CCCN3S(=O)(=O)c3ccc(F)cc3)cc2)CC1 (stereo unspecified) ?
FLuc modulator: inconclusive; NPC1 prom act: -3%; ELG1 DNA repair: -7%; ELG1 genotox: -1%; Rab9 prom act: 2%

What do the screens show for `Cc1csc(=O)n1CC(=O)OCc1cccc2ccccc12`?
FLuc modulator: 15µM*; NPC1 prom act: 18%; ELG1 DNA repair: inconclusive; ELG1 genotox: inconclusive; Rab9 prom act: 25%; SMN2 splice enh: -1%

How did O=C(COC(=O)c1ccc(NS(=O)(=O)c2ccc(F)c(F)c2)cc1)NCC1CCCO1 (stereo unspecified) do in these assays?
FLuc modulator: -9%; NPC1 prom act: -1%; ELG1 DNA repair: 12%; ELG1 genotox: 0%; Rab9 prom act: -2%

What do the screens show for `COc1ccc(OC)c(Nc2ncnc3c2nc2n3CCCC2)c1`?
FLuc modulator: 3%

What do the screens show for `CCOc1ccc(C(=O)Nc2nnn(CC)n2)cc1`?
FLuc modulator: 12µM*; NPC1 prom act: 4µM*; ELG1 DNA repair: inconclusive; ELG1 genotox: 10µM*; Rab9 prom act: 4µM*

How did O=C1NN(c2cccc(Br)c2)C(=O)/C1=C\c1ccccc1 do in these assays?
FLuc modulator: inconclusive; NPC1 prom act: 2%; ELG1 DNA repair: 8%; ELG1 genotox: 0%; Rab9 prom act: 0%[1.84 µM]

What do the screens show for `CCN(CC)c1ccc(NC(=O)c2ccccc2F)cc1`?
FLuc modulator: 6µM*; NPC1 prom act: inconclusive; ELG1 DNA repair: inconclusive; ELG1 genotox: inconclusive; Rab9 prom act: 0.56µM*; SMN2 splice enh: 11µM*

Results for O=C(O)c1ccc2c(c1)C(=O)N(c1ccc(Nc3ccccc3)cc1)C2=O ?
FLuc modulator: -16%; NPC1 prom act: -1%; ELG1 DNA repair: -12%; ELG1 genotox: -3%; Rab9 prom act: -1%

How did COc1ccc(CCNC(=O)C(C)n2nc(C)c3c(C)n(-c4ccc(C)cc4)nc3c2=O)c(OC)c1 (stereo unspecified) do in these assays?
FLuc modulator: -2%; NPC1 prom act: -24%; ELG1 DNA repair: -18%; ELG1 genotox: -20%[9.26 µM]; Rab9 prom act: -23%

What do the screens show for `O=C(OCc1nnn(Cc2ccccc2)c1-c1c(COC(=O)c2ccccc2)nnn1Cc1ccccc1)c1ccccc1`?
FLuc modulator: 0%; NPC1 prom act: -5%; ELG1 DNA repair: inconclusive; ELG1 genotox: -10%; Rab9 prom act: -13%

Results for c1nnc(-c2ccc3c(c2)OCO3)o1 ?
FLuc modulator: -5%; NPC1 prom act: -1%; ELG1 DNA repair: 5%; ELG1 genotox: 1%; Rab9 prom act: -1%; SMN2 splice enh: 0%
